13 compounds from ChEMBL document CHEMBL2218924, “A broad activity screen in support of a chemogenomic map for kinase signalling research and drug discovery” (Biochem J, 2013) can be followed below.

Assay [1] has as its target Mitogen-activated protein kinase 10 (Homo sapiens) (UniProt P53779). The following applies: at 10 µM.
Assay [2] deals with Vascular endothelial growth factor receptor 2 (Homo sapiens) (UniProt P35968). The following applies: at 1 µM.
Assay [3] shares this target. The following applies: at 10 µM.
For assay [4], the target named is LIM domain kinase 1 (Homo sapiens) (UniProt P53667). The following applies: at 1 µM.
Assay [5] has the same target. As to conditions: at 10 µM.
Assay [6] addresses T1, Serine/threonine-protein kinase STK11 (Homo sapiens) (UniProt Q15831).
T1 sequence (whole entry): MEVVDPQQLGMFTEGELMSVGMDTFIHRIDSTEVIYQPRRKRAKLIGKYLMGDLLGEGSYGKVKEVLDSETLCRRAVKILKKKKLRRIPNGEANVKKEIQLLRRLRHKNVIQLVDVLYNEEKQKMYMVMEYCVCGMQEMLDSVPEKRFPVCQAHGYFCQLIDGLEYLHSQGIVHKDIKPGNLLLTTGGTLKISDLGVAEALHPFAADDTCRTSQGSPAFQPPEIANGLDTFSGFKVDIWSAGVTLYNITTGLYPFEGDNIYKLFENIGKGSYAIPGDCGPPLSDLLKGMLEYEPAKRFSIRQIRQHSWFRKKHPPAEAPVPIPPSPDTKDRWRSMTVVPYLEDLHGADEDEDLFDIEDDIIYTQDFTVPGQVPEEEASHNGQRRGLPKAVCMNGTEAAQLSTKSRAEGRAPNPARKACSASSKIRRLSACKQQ
As to conditions: at 1 µM.

Assay [7] deals with T1, Serine/threonine-protein kinase STK11 (Homo sapiens). The following applies: at 10 µM.
The target of assay [8] is Serine/threonine-protein kinase 10 (Homo sapiens) (UniProt O94804). The following applies: at 1 µM.
Assay [9] has the same target. As to conditions: at 10 µM.
The target in assay [10] is Tyrosine-protein kinase Lck (Homo sapiens) (UniProt P06239). The following applies: at 1 µM.
The target is the same in assay [11]. As to conditions: at 10 µM.
Assay [12] has the same target. The following applies: at 1 µM. The source holds these as a separate data set.
For assay [13] the target is unchanged. The following applies: at 10 µM. The source holds these as a separate data set.
For assay [14], the target named is Tyrosine-protein kinase Lyn (Homo sapiens) (UniProt P07948). The following applies: at 1 µM.
Assay [15] has the same target. As to conditions: at 10 µM.
For assay [16], the target named is Mitogen-activated protein kinase 3 (Homo sapiens) (UniProt P27361). The following applies: at 1 µM.
Assay [17] has the same target. The following applies: at 10 µM.
Assay [18] addresses Mitogen-activated protein kinase 1 (Homo sapiens) (UniProt P28482). The following applies: at 1 µM.
Assay [19] has the same target. The following applies: at 10 µM.
Assay [20] concerns the target MAP kinase-activated protein kinase 2 (Homo sapiens) (UniProt P49137). The following applies: at 1 µM.

Chain of Mitogen-activated protein kinase 1 (Homo sapiens) (P28482 whole entry): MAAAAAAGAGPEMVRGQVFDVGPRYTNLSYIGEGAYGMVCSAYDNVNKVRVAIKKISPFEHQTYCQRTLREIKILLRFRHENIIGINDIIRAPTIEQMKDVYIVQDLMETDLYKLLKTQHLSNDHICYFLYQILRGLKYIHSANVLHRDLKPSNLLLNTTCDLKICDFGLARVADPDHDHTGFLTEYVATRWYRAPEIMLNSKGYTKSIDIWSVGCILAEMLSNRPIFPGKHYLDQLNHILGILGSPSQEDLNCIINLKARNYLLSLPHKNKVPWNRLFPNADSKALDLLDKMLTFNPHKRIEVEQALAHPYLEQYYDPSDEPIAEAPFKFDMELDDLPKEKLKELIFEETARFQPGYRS
Chain of Mitogen-activated protein kinase 3 (Homo sapiens) (P27361 whole entry): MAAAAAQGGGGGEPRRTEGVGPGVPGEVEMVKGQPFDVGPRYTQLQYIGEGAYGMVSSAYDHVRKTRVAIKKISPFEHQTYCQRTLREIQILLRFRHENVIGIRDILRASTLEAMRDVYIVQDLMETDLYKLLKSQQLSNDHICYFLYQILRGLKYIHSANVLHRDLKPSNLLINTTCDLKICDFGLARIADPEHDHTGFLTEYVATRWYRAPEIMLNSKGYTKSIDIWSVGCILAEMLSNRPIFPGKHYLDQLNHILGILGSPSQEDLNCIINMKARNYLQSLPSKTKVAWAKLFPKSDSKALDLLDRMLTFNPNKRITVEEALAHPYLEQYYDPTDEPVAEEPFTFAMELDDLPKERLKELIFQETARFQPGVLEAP
Chain of Tyrosine-protein kinase Lck (Homo sapiens) (P06239 2-509 limits assumed): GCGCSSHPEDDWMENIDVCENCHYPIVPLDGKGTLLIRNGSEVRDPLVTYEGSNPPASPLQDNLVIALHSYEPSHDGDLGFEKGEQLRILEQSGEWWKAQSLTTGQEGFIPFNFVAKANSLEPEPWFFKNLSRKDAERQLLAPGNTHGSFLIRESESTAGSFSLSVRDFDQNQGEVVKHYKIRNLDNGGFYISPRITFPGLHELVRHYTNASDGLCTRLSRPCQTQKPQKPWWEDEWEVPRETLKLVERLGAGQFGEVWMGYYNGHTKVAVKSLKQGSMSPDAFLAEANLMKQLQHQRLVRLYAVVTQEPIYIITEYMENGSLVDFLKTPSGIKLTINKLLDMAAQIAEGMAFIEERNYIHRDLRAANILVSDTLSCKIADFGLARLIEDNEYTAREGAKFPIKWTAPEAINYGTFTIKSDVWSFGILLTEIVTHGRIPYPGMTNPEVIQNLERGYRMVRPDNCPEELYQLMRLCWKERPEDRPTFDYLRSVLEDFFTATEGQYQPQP
Chain of Vascular endothelial growth factor receptor 2 (Homo sapiens) (P35968 whole entry): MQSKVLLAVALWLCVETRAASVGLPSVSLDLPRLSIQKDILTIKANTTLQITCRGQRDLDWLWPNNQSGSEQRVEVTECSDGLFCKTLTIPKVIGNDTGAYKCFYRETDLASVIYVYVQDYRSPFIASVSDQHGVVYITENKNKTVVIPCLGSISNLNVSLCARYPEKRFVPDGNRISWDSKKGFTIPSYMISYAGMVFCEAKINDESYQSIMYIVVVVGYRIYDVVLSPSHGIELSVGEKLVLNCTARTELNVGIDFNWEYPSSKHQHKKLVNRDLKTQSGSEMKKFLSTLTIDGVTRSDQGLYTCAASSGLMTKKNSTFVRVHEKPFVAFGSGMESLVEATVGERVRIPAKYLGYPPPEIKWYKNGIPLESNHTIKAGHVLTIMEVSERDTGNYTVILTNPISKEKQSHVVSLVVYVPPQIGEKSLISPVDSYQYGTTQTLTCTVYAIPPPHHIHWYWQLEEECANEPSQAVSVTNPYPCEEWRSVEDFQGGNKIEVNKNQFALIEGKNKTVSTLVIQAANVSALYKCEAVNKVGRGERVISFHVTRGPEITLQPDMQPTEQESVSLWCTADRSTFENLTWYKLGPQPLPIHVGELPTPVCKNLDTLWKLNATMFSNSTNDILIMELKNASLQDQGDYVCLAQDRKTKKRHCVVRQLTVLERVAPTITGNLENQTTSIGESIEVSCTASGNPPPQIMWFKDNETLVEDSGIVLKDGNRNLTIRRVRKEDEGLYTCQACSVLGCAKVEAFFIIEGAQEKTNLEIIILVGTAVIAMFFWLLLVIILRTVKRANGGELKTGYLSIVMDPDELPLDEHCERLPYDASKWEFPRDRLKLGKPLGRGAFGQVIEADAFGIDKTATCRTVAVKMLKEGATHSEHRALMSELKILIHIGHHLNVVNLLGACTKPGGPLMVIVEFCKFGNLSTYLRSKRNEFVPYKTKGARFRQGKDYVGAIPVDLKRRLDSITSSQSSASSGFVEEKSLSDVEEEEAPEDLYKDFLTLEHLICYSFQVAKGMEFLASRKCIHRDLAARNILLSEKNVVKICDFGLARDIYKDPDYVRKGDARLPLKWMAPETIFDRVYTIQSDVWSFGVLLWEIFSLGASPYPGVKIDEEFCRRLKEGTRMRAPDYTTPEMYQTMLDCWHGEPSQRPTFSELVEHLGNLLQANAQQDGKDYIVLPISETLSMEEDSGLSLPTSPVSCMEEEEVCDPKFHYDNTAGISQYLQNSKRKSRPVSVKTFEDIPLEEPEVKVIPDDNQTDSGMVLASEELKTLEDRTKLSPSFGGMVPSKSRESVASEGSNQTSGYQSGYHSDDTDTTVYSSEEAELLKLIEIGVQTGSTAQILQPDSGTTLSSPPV
Chain of Tyrosine-protein kinase Lyn (Homo sapiens) (P07948 2-512 limits assumed): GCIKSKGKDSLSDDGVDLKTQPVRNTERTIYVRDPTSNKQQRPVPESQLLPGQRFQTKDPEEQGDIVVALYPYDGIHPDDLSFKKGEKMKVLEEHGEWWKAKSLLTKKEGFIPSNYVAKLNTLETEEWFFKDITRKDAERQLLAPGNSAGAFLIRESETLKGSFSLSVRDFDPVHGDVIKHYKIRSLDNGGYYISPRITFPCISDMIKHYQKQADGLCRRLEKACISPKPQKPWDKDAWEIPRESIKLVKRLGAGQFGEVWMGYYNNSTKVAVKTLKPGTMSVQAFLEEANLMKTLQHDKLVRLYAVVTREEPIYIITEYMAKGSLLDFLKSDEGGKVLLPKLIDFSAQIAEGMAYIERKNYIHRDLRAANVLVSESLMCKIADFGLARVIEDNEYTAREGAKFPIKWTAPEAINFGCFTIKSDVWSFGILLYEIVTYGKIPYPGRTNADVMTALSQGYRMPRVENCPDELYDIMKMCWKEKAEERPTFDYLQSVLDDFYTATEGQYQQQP
Chain of Mitogen-activated protein kinase 10 (Homo sapiens) (P53779 whole entry): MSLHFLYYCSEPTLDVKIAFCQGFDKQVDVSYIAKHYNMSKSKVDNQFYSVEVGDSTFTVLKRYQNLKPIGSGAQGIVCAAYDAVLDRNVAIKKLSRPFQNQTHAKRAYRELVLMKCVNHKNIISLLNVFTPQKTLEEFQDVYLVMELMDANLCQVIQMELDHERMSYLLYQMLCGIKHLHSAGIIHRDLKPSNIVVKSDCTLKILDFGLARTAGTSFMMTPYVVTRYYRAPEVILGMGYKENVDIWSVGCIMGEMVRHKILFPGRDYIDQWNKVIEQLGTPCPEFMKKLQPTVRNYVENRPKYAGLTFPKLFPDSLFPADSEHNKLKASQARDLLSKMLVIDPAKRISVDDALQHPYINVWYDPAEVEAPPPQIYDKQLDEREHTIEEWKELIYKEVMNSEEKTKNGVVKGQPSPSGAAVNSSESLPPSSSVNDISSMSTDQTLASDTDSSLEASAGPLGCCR
Chain of MAP kinase-activated protein kinase 2 (Homo sapiens) (P49137 whole entry, looked up): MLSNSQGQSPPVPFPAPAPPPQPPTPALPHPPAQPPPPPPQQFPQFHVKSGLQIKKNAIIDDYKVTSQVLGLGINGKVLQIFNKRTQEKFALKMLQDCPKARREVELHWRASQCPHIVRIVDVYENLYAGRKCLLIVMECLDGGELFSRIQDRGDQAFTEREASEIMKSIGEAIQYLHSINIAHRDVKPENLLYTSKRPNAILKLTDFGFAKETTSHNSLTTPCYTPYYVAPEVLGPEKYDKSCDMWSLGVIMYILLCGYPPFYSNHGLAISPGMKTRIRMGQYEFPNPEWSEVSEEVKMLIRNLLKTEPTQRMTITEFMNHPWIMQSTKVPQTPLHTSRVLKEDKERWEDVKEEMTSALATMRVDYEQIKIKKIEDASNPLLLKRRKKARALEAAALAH
Chain of LIM domain kinase 1 (Homo sapiens) (P53667 whole entry, looked up, the tested form may be a part): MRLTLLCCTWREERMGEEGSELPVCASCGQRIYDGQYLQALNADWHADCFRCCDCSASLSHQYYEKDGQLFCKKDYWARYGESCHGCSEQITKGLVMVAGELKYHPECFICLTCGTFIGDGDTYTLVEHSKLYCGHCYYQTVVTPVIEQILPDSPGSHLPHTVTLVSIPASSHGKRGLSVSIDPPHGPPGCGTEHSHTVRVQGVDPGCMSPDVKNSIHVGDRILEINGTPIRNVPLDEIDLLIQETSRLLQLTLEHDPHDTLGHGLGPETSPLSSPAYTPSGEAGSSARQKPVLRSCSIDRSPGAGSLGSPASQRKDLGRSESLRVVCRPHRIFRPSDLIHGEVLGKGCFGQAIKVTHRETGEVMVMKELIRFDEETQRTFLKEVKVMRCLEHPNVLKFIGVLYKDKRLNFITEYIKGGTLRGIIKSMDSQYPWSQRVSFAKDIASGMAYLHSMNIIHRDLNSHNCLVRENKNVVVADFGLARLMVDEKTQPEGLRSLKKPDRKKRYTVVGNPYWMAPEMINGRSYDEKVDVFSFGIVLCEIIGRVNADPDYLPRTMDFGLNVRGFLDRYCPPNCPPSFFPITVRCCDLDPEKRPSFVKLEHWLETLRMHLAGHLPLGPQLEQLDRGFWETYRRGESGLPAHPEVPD

For the compound `N#C/C(=C(\N)Sc1ccc(N)cc1)c1ccccc1C(F)(F)F`, the residual activity was 83% in [1]; 97% in assay [2]; 97% in [3]; 91% in assay [4]; 85% in assay [5]; 105% in [6]. The residual activity in assay [7] turned out to be 93%; in assay [8], 69%; in [9] it was 83%; in assay [10] it was 83%; in [11], 103%; in [12], 110%. In addition, the residual activity in [13] came out at 74%; in assay [14], 65%; in assay [15] it was 67%; in [16] it was 95%; in assay [17], 114%; in assay [18] it was 104%. Further, the residual activity was 90% in assay [19] and 70% in assay [20].

Consider `O=C1Nc2cc(Br)ccc2/C1=C1/Nc2ccccc2/C1=N\O`, for which the residual activity in assay [1] is 16%; in assay [2], 3%; in [3], 2%; in assay [4], 33%; in assay [5] it was 49%; in [6], 99%. Also, the residual activity in [7] worked out at 81%; in [8], 72%; in [9] it was 69%; in [10], 2%; in [11] it was 10%; in assay [12] it was 1%. Besides, the residual activity in assay [13] is 19%; in [14] it was 4%; in assay [15], 1%; in assay [16], 102%; in assay [17], 80%; in assay [18], 108%. For the same compound, the results for the residual activity in [19] and in assay [20] were 106% and 96%, respectively.

With `Cc1nc2cc3nc(-c4cccs4)cnc3cc2n1C`, the residual activity in assay [1] stood at 107%; in assay [2], 36%; in assay [3] it was 5%; in [4], 116%; in assay [5] it was 99%; in assay [6], 97%. Besides, the residual activity in assay [7] was 107%; in [8], 107%; in [9], 99%; in assay [10] it was 112%; in assay [11], 54%; in [12] it was 89%. For the same compound, the residual activity in [13] was found to be 48%; in assay [14] it was 91%; in assay [15] it was 32%; in assay [16], 114%; in assay [17], 95%; in assay [18] it was 100%. For the same compound, the residual activity in [19] was found to be 103%; in assay [20] it was 104%.

As for `CNc1cc2c(Nc3cccc(Br)c3)ncnc2cn1`, the residual activity was 60% in [1]; 85% in assay [2]; 40% in assay [3]; 102% in assay [4]; 43% in assay [5]; 99% in [6]. Besides, the residual activity in assay [7] worked out at 95%; in assay [8], 27%; in assay [9], 10%; in assay [10] it was 87%; in assay [11], 19%; in assay [12], 73%. Besides, the residual activity in assay [13] turned out to be 79%; in assay [14], 10%; in assay [15], 5%; in [16] it was 86%; in assay [17], 95%; in [18], 102%. Moreover, the residual activity amounted to 96% in [19] and 119% in [20].

Regarding `COc1cccc(-c2cc(=O)c3ccccc3o2)c1N`, the residual activity in assay [1] came to 95%; in assay [2], 101%; in assay [3], 102%; in assay [4], 93%; in assay [5], 93%; in assay [6], 103%. Also, the residual activity is 100% in assay [7]; 114% in assay [8]; 105% in [9]; 85% in [10]; 85% in assay [11]; 103% in [12]. For the same compound, the residual activity in assay [13] was determined as 93%; in assay [14], 93%; in assay [15] it was 80%; in assay [16], 106%; in assay [17], 90%; in [18] it was 114%. Also, the residual activity was 96% in assay [19] and 99% in assay [20].

As to `Oc1c2ccccc2c2c3c(cccc13)N=N2`, the residual activity in [1] is -6%; in assay [2], 17%; in [3], 3%; in assay [4], 64%; in assay [5], 30%; in [6], 75%. The residual activity worked out at 41% in assay [7]; 87% in assay [8]; 62% in assay [9]; 70% in [10]; 69% in assay [11]; 89% in assay [12]. Further, the residual activity in assay [13] came to 43%; in assay [14], 70%; in assay [15] it was 30%; in [16], 59%; in assay [17], 72%; in [18], 88%. The residual activity amounted to 55% in assay [19] and 79% in assay [20].

With `O=C(O)c1ccc2c3c1cccc3c(=O)n1c3ccccc3nc21`, the residual activity amounted to 34% in assay [1]; 41% in assay [2]; 56% in assay [3]; 101% in assay [4]; 89% in assay [5]; 107% in [6]. The residual activity in assay [7] was found to be 95%; in assay [8] it was 60%; in [9] it was 39%; in [10], 83%; in [11], 109%; in assay [12] it was 95%. Moreover, the residual activity in assay [13] came out at 79%; in assay [14], 96%; in assay [15], 87%; in [16], 117%; in [17], 77%; in assay [18] it was 123%. Besides, the residual activity in assay [19] stood at 96%; in assay [20] it was 86%.

For `c1ccc(-c2n[nH]cc2-c2ccnc3ccccc23)nc1`, the residual activity came out at 52% in assay [1]; 57% in assay [2]; 23% in assay [3]; 90% in [4]; 74% in assay [5]; 96% in [6]. For the same compound, the residual activity in assay [7] came to 94%; in [8] it was 90%; in assay [9], 93%; in [10], 123%; in assay [11] it was 71%; in assay [12], 91%. Further, the residual activity in assay [13] came to 66%; in [14] it was 90%; in assay [15], 24%; in assay [16] it was 88%; in assay [17] it was 83%; in [18] it was 96%. The results for the residual activity in [19] and in [20] were 109% and 101%, respectively.

With `Oc1n[nH]c2nnc(-c3c(-c4ccccc4)nn4ccccc34)cc12`, the residual activity worked out at 43% in assay [1]; 93% in [2]; 89% in assay [3]; 77% in [4]; 87% in assay [5]; 91% in assay [6]. The residual activity is 96% in assay [7]; 100% in [8]; 79% in assay [9]; 88% in assay [10]; 82% in [11]; 90% in assay [12]. The residual activity in assay [13] was found to be 71%; in [14], 71%; in assay [15] it was 68%; in assay [16], 92%; in assay [17] it was 93%; in assay [18], 101%. Besides, the residual activity in assay [19] came out at 105%; in assay [20], 82%.

Regarding `COc1ccc(CNc2nc(N(CCO)CCO)nc3c2ncn3C(C)C)cc1`, the residual activity in assay [1] stood at 70%; in [2] it was 79%; in assay [3] it was 74%; in assay [4], 90%; in [5], 88%; in assay [6] it was 126%. For the same compound, the residual activity in [7] was 73%; in [8], 101%; in assay [9] it was 88%; in assay [10], 62%; in [11] it was 77%; in assay [12] it was 104%. Moreover, the residual activity in assay [13] was determined as 79%; in assay [14], 74%; in [15], 78%; in assay [16] it was 91%; in assay [17] it was 87%; in [18], 123%. Besides, the residual activity came to 87% in [19] and 96% in assay [20].

Turning to `O=C1NC(=O)/C(=C/c2ccc3c(c2)OC(F)(F)O3)S1`, the residual activity in [1] stood at 83%; in [2] it was 105%; in [3], 97%; in assay [4] it was 110%; in assay [5] it was 88%; in assay [6] it was 102%. For the same compound, the residual activity was 94% in assay [7]; 89% in assay [8]; 89% in assay [9]; 125% in [10]; 128% in assay [11]; 87% in assay [12]. Moreover, the residual activity in assay [13] was determined as 91%; in assay [14], 100%; in assay [15], 65%; in assay [16], 90%; in assay [17], 77%; in assay [18] it was 104%. The residual activity was 107% in [19] and 93% in assay [20].

As to `O=C(Nc1cccc(Nc2nccc(Nc3cccc(C(F)(F)F)c3)n2)c1)C1CC1`, the residual activity in [1] was -3%; in assay [2] it was 81%; in assay [3], 25%; in assay [4], 26%; in [5] it was 4%; in assay [6], 100%. Further, the residual activity in assay [7] stood at 94%; in assay [8], 66%; in assay [9], 44%; in [10], 73%; in assay [11] it was 19%; in assay [12], 57%. The residual activity was found to be 42% in [13]; 41% in [14]; 6% in assay [15]; 89% in [16]; 91% in assay [17]; 89% in assay [18]. Further, the residual activity worked out at 84% in [19] and 115% in assay [20].

As to `Nc1nc(Nc2ccc(S(N)(=O)=O)cc2)nn1C(=S)Nc1c(F)cccc1F`, the residual activity in assay [1] came out at 3%; in [2], 0%; in assay [3], 0%; in assay [4], 5%; in assay [5], 2%; in assay [6], 87%. Also, the residual activity is 41% in assay [7]; 0% in assay [8]; 0% in assay [9]; 4% in assay [10]; 16% in assay [11]; 8% in assay [12]. Besides, the residual activity in assay [13] was found to be 18%; in assay [14], 6%; in [15], 1%; in assay [16], 29%; in assay [17] it was 3%; in [18], 49%. For the same compound, the residual activity is 3% in assay [19] and 44% in [20].
